Reference: PubChem BioAssay AID1159580 (chemical genetic matrix, 2015)
Hit rate of the full screen: of about 5,500 compounds, about 2,000 (36%) were called active. Roughly 18% stayed inconclusive and do not appear here. Cut-off read from the data, not from the text of the source: active = normalized growth mostly below about 0.91 (no sharp cut-off); inconclusive = no clear call, values can overlap the other calls; inactive = mostly above about 0.92. The list shows a part of the results.

Assay: chemical genetic growth profiling, strain panel (AID 1159580);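 note: tested at 20 µM; growth read once vehicle control cultures reached saturation at 30 °C; 1 = growth at the plate median or of vehicle wells; lower values mean less growth of the strain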
Conditions: S. cerevisiae deletion strains, growth OD

Measured: normalized growth

CCCCCCOc1ccccc1C(N)=O
active: locus YJR043C, strain POL32, stronger effect = lower value 0.529 | locus YJR066W, strain TOR1, stronger effect = lower value 0.815 | locus YKL009W, strain mrt4, stronger effect = lower value 0.768 | locus YKL068W, stronger effect = lower value 0.851 | locus YKL085W, strain MDH1 (second series), stronger effect = lower value 0.826 | locus YKL085W, strain MDH1, stronger effect = lower value 0.826 | locus YKL160W, strain elf1, stronger effect = lower value 0.883 | locus YKL190W, strain CNB1, stronger effect = lower value 0.281 | locus YKR001C, strain vps1, stronger effect = lower value 0.678 | locus YLL001W, strain dnm1, stronger effect = lower value 0.887 | locus YLL026W, stronger effect = lower value 0.877 | locus YLR027C, strain aat2, stronger effect = lower value 0.898 | locus YLR058C, strain SHM2, stronger effect = lower value 0.641 | locus YLR102C, strain apc9, stronger effect = lower value 0.667 | locus YLR113W, strain HOG1, stronger effect = lower value 0.85 | locus YLR221C, strain rsa3, stronger effect = lower value 0.845 | locus YLR258W, strain gsy2, stronger effect = lower value 0.862 | locus YLR268W, strain sec22, stronger effect = lower value 0.308 | locus YLR320W, strain mms22, stronger effect = lower value 0.59 | locus YLR330W, strain CHS5, stronger effect = lower value 0.355 | locus YLR342W, strain FKS1 (second series), stronger effect = lower value 0.366 | locus YLR342W, strain FKS1, stronger effect = lower value 0.859 | locus YLR371W, strain rom2, stronger effect = lower value 0.566 | locus YLR418C, strain cdc73, stronger effect = lower value 0.207 | locus YML016C, strain PPZ1, stronger effect = lower value 0.822 | locus YML032C, strain rad52, stronger effect = lower value 0.526 | locus YML120C, strain ndi1, stronger effect = lower value 0.857 | locus YML124C, strain tub3, stronger effect = lower value 0.725 | locus YMR058W, strain fet3, stronger effect = lower value 0.807 | locus YMR078C, strain ctf18, stronger effect = lower value 0.361 | locus YMR125W, strain sto1, stronger effect = lower value 0.785 | locus YMR205C, strain PFK2, stronger effect = lower value 0.835 | locus YMR223W, strain ubp8, stronger effect = lower value 0.55
inactive: locus YKR026C, strain gcn3, stronger effect = lower value 0.948 | locus YKR091W, strain srl3, stronger effect = lower value 0.953 | locus YLL041C, strain sdh2, stronger effect = lower value 0.94 | locus YLR039C, strain RIC1, stronger effect = lower value 1.04 | locus YLR262C, strain YPT6 (second series), stronger effect = lower value 1.11 | locus YLR262C, strain YPT6, stronger effect = lower value 0.921 | locus YLR357W, strain rsc2, stronger effect = lower value 1.07 | locus YLR370C, strain arc18, stronger effect = lower value 0.932 | locus YLR384C, strain iki3, stronger effect = lower value 0.959 | locus YMR129W, stronger effect = lower value 0.945 | locus YMR231W, strain pep5, stronger effect = lower value 0.979
